Laboratory results taken from PubChem BioAssay AID686915 (National Center for Advancing Translational Sciences (NCATS), 2013).
“And” between values parts separate entries of the source, which are not always exact repeats. Identical values can stand only once. Results filed as inconclusive are left out. A call without a number means that no potency is given here. The source made the active and inactive calls. Calls follow the shape of the dose curve; as a rule, active = well fitted inhibition curve with a large enough effect; inconclusive = small, poorly fitted or top-dose-only effect; inactive = no such curve, though single readings can be large or run the other way.

Experiment: qHTS screen for inhibitors of ELG1-dependent DNA repair in human embryonic kidney (HEK293T) cells expressing luciferase-tagged ELG1: MMS Stimulated Assay for probe SAR
Conditions: HEK293T ELG1-luciferase reporter, 16 h; series mostly up to 46.1 µM
Description: Cancer cells divide rapidly compared to normal cells in the body. During cell division, cancer cells need to duplicate their genome by DNA replication. The failure of genome duplication leads to cancer cells' death. Therefore, inhibitors of DNA replication could specifically kill cancer cells. Based on this concept, many chemotherapeutic agents were developed and have been used to treat cancer patients. However, there are a limited number of agents available in the clinical setting, and some of those that do exist have low efficacy and severe side effects. Therefore, if we can find the compounds that effectively block DNA replication either by directly damaging DNA or by inhibiting other cellular mechanisms, the options for cancer treatment will be broadened. With this in mind, we developed a quantitative high-throughput ELG1-luciferase reporter gene assay. Small molecules that specifically block ELG1 function in response to DNA damage can be identified by monitoring the suppression of luciferase activity. Since ELG1 defines a pathway for repairing DNA damage, agents blocking ELG1 function can be used to sensitize cancer cells to chemotherapeutic agents whose mechanism of action involves the induction of DNA damage. NIH Molecular Libraries Probe Production Network [MLPCN] NIH Chemical Genomics Center [NCGC] MLPCN Grant: R03 MH092164 Assay Provider: Kyungjae Myung, NHGRI, NIH
ELG1-luc HEK293T cells will be seeded in 1536-well plates at a density of 2,000 cells / well. Approximately 5 hours after plating, compounds will be added to the plate by pin tool transfer and MMS will be added by FRD dispenser (final concentration of MMS = 10 µM). 16 hours following the addition of the compounds, luciferase activity will be measured using Amplight reagent.
In the case of `COc1cc(-c2nc(Nc3ccc(F)c(F)c3)c3ccccc3n2)c(F)cn1`, the Potency is reported as 8.33 µM (active). With `Fc1ccc(-c2nc(-c3ccncc3)nc3ccccc23)cc1F` the Potency was “inactive”. With `Cc1nc2ccc(Nc3nc(-c4ccncc4)nc4ccccc34)cc2s1` the Potency was “inactive”. With `COc1ccc(Nc2nc(-c3ccncc3)nc3ccccc23)cc1F` the Potency was “inactive”. For `Fc1cc(Nc2nc(-c3ccncc3)nc3ccccc23)ccc1C(F)(F)F`, the Potency was 8.33 µM (active) and 13.2 µM (active). In the case of `COc1cnccc1-c1nc(Nc2ccc(F)c(F)c2)c2ccccc2n1`, the Potency is reported as 13.2 µM (active). With `Fc1cc(Nc2nc(-c3ccncc3)nc3ccccc23)ccc1N1CCNCC1` the Potency was “inactive”. For `CCOC(=O)c1ccc2c(c1)c(C(C)=O)c(C)n2-c1ccc(OC)cc1`, the Potency was “inactive”. In the case of `COc1cc(Nc2nc(-c3ccncc3)nc3ccccc23)ccc1F`, the Potency is reported as 23.5 µM (active) and 20.9 µM (active). For `Cc1cc(-c2nc(Nc3ccc(F)c(F)c3)c3ccccc3n2)ccn1`, the Potency was “inactive”. With `Cc1cnccc1-c1nc(Nc2ccc(F)c(F)c2)c2ccccc2n1` the Potency was “inactive”. For `Cc1noc(C)c1-c1ccc(Nc2nc(-c3ccncc3)nc3ccccc23)cc1F`, the Potency was 18.7 µM (active).
